# High-throughput results from PubChem.
# Shown are actives, neighbours in structure and some others; about 4.7% of the full set was active somewhere.
# TRHR PAM – TRH receptor (human) allosteric enhancement | P34981 | TRHR cells, fluo-8 calcium fluorescence, EC20 TRH enhancement | enhancement, % at 2 µM | actives 0.66% (n = 360,000) | AID 493056; in the data active = enhancement above about 30%; note: 0% is about no effect
#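 TRHR-expressing cells loaded with fluo-8 calcium dye were read kinetically (ex 480/em 530) during compound addition, then stimulated with an EC20 of TRH (10 nM final). Enhancement of the Gq-mediated intracellular calcium response was scored.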
# D1 agonist – human D1 receptor agonism; P21728; HEK293 T-REx D1 cells, calcium flux, agonist mode; activation, % at 2 µM; actives 1% (n = 360,000); note: 0% is about no effect
# Target sequence (P21728 whole entry, looked up): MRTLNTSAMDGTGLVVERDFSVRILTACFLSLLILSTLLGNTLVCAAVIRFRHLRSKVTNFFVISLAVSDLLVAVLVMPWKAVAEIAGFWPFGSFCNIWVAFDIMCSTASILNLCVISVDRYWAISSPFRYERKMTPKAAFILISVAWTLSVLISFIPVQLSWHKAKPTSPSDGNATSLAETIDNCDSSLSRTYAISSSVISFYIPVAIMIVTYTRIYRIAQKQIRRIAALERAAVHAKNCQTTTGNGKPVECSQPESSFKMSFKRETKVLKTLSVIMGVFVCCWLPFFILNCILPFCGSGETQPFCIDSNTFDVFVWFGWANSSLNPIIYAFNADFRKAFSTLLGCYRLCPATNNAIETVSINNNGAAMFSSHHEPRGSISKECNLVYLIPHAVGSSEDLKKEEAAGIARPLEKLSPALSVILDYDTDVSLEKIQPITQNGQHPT
#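 Tetracycline-induced HEK293 TREx D1 cells, force-coupled to calcium signalling, were dye-loaded with a no-wash calcium kit. Compound was pin-added after a 10 s baseline. Fluorescence was read kinetically at 1 cycle/s for 180 s, with calcium rises flagged as agonism.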
# D1 potentiator – enhances dopamine response at the human D1 receptor | P21728 | HEK293 TREx D1 cells, calcium flux, dopamine EC20 potentiation | actives 0.036% (n = 360,000) | potentiation, % at 10 µM; in the data active = potentiation above about 30%; note: 0% is about no effect
# D1 antag – human D1 dopamine receptor antagonism; AID 504652; P21728; HEK293 TREx D1 cells, calcium flux, dopamine EC80; stronger effect = lower value; activity change, negative = inhibition, % at 10 µM; actives 3.2% (n = 360,000); in the data active = activity change below about -30%; note: % is set by controls: 0 for no effect and ±100 for the full control effect
#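 Calcium flux readout: force-coupled, inducible Hek293 Trex D1 line, cells induced overnight at 30 C with tetracycline, dye-loaded 30–90 min at RT. Antagonism scored against EC80 dopamine challenge given 180 s after compound.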
# TRHR ag – agonists of human TRH receptor | TRHR cells, calcium flux fluo-8, FDSS agonist mode | activation, % at 2 µM | actives 0.18% (n = 360,000); note: 0% is about no effect
#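 Steps: seed TRHR cells overnight; add fluo-8 no-wash Ca dye, RT 30 min–1.5 h; record 10 s baseline; pin-transfer compounds; monitor fluorescence 1 cycle/s for the agonist window. Calcium increases flag candidate agonists.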
# The depositor's hits bear a star; nt = not tested or not shown; ! = a repeat was not active. Cut-off read from the data, not from the text of the source, unless noted: active = activation above about 30%; inactive = the rest.
SMILES,TRHR PAM,D1 agonist,D1 potentiator,D1 antag,TRHR ag
CCN(CC)S(=O)(=O)c1ccc2c(c1)N(CC(=O)NCCc1ccccc1)C(=O)CO2,-4,2,0,1,0
Cc1ccc(C(=O)Nc2ccc(N3CCN(C)CC3)cc2)cc1C,7,1,-19,-31*,-1
Cc1ccccc1CC1(CO)CCCN(Cc2c(C)nn(C)c2Cl)C1 (stereo not drawn),-2,17,-5,-33*,0
Cc1ccc(S(=O)(=O)c2nnn3c2nc(NC(C)C)c2cc(Cl)ccc23)cc1C,-4,0,-4,-52*,0
O=C(CN1CCN(c2ccc([N+](=O)[O-])cc2)CC1)Nc1nccs1,-1,8,7,-32*,0
CCn1cc(C(=O)N2CCN(c3ccccc3OC)CC2)c(=O)c2cc(S(=O)(=O)N3CCC(C)CC3)ccc21,-1,2,1,11,-1
O=C(CSc1ccc(-c2ccccn2)nn1)Nc1cccc(F)c1,-7,7,-10,-7,0
COc1ccc(NC(=S)NC2CC3CCC(C2)N3Cc2ccco2)cc1 (stereo not drawn),24,18,-6,-64*,-2
CC(=O)c1ccc(NC(=O)C2=CC(c3ccc4c(c3)OCO4)=NS(=O)(=O)N2C)cc1,-7,33*!,1,-15,1
COc1ccc(CCn2c(=N)c(C(=O)NC3CCCC3)cc3c(=O)n4ccccc4nc32)cc1,5,0,-3,-32*,-1
O=C1/C(=C/c2ccco2)Oc2c1ccc(O)c2CN1CCCCC1,3,12,-8,-13,8
C=C1CC2C(CCC3(C)C2CCC3(O)C(C)=O)C2(C)CCC(=O)C=C12 (stereo not drawn),-8,4,-2,-51*,0
COc1ccccc1Nc1nc(NCc2ccco2)c2ccccc2n1,-4,2,-20,-93*,-1
CSc1ncc(C(=O)Nc2cccc(C)c2C)c(C)n1,3,0,-3,-47*,0
CCC(C(=O)Nc1cc(Cl)ccc1OC)n1nc(-c2ccccc2)ccc1=O (stereo not drawn),0,-1,-1,-13,1
O=C(Nc1cccc(C(F)(F)F)c1)c1ccc(Cn2cc(Br)cn2)o1,-8,34*,-5,-31*,5
CCOc1ccc(/C=C/c2nc(C#N)c(NCCc3ccccc3)o2)cc1,-5,2,1,-37*,1
CC(=O)Nc1ccc(CN2CCN(C3CCCCC3)C(CCO)C2)cc1 (stereo not drawn),7,36*,-4,-6,0
COC(=O)c1cccc(C23CC4(C2)[C@H](CN(Cc2cccnc2)[C@@H]4c2ccccc2)C3c2ccc(Cl)nc2)c1 (stereo partly drawn),2,4,3,36,0
CC(=O)CC(C)(C)NC(C)=S,1,0,-1,-29,0
CC(C)(C)OC(=O)N1CCC(c2c(C(=O)N3CCN(C4CCCCC4)CC3)cnn2-c2cccc(Cl)c2)CC1,21,0,1,-7,7
Cc1cccc(N2CCN(C(c3ccccc3)c3nnc(-c4ccccc4Cl)o3)CC2)c1C (stereo not drawn),6,3,6,3,1
CC(=O)c1ccc(NC(=O)c2ccc3c(=O)n4c(nc3c2)CCCCC4)cc1,0,10,-4,-45*,0
COc1ccccc1Cc1nc2ccccc2nc1SCC(=O)Nc1cc(Cl)ccc1OC,1,1,-4,-12,0
COc1cc2c(=O)n(CC3CCCO3)c(=O)n(CC(=O)Nc3cccc(Cl)c3)c2cc1OC (stereo not drawn),-10,0,-3,-44*,-1
SMILES,TRHR PAM,D1 agonist,D1 potentiator,D1 antag,TRHR ag
CCN(CC)S(=O)(=O)c1ccc(N2CCCCS2(=O)=O)cc1,12,4,9,-3,0
CCc1nc(SCC(=O)Nc2cccc3ccccc23)[nH]c(=O)c1C,-6,0,-8,-18,0
O=C(Cn1cnc2ccccc2c1=O)c1ccc2ccccc2c1,2,2,-10,-12,-1
Cc1cc(C)nc(CCNC(=O)c2cc(COc3ccc(F)cc3Cl)on2)n1,2,6,-4,3,-2
Cc1ccc(NC(=O)c2c(-c3ccccc3Cl)noc2C)nc1,1,1,-2,8,-1
CN1CCN(S(=O)(=O)c2ccc(N3CCN(S(=O)(=O)/C=C/c4ccccc4)CC3)nc2)CC1,2,5,-12,-49*,0
COc1cccc(NC(=O)c2cc(CN3CCOCC3)on2)c1,-2,4,-5,7,0
Cc1ccc(CNC(=O)C2CCN(S(=O)(=O)Cc3ccccc3)CC2)cc1,0,2,-3,-1,0
COc1ccc(S(=O)(=O)Nc2ccc3c(c2)CCC3)cc1,-4,5,-4,-7,-1
Cc1ccc(SCCNC(=O)/C=C/c2ccc([N+](=O)[O-])cc2)cc1,3,3,-9,-12,0
COc1ccccc1CNC(=O)c1cnn(-c2ccc(F)cc2F)c1C1CCN(C(=O)OC(C)(C)C)CC1,-6,0,-8,-59*,-1
Cc1nc2cc3ccccc3cc2n1C,5,0,1,3,0
Cc1nn(C)c2c1c(-c1ccccc1)cc(=O)n2C(C)C(=O)NCc1ccc(F)cc1 (stereo not drawn),14,0,7,22,0
CCn1c(Cc2ccc(OC)cc2)nnc1SCC(=O)Nc1nc2ccccc2s1,-7,4,-8,-31*,0
c1ccc(C2=NN(c3ccccc3)CC2)cc1,-1,4,-1,-3,1
c1ccc(COc2ccccc2CNC23CC4CC(CC(C4)C2)C3)cc1,-2,49*,-4,5,7
CN(C)C(=O)CSc1nnc(CCNC(=O)OC(C)(C)C)o1,-5,3,-6,-33*,0
Cc1ccnn1CC(=O)N/N=C/c1ccc2c(c1)OCO2,1,3,-4,-47*,-1
O=C(COCc1cc(-c2ccc3c(c2)OCO3)on1)Nc1cc(C(F)(F)F)ccc1Cl,2,33*,-2,-7,3
CCOc1ccccc1CNS(=O)(=O)c1cnc(N)nc1,1,2,-5,-10,0
COc1ccccc1OC(C)C(=O)N1CCC(Cc2ccccc2)CC1 (stereo not drawn),3,3,-7,-10,-1
CN(C)C(=O)Nc1ccccc1CC[N+](=O)[O-],1,3,-1,1,0
O=C(Nc1cc(Cl)cc(Cl)c1)C1CCC(=O)N1Cc1ccccc1Cl (stereo not drawn),40*,27,-11,-20,-1
O=C1NN(c2ccccc2)C(=O)/C1=C\c1coc2ccc(O)cc2c1=O,7,1,-7,-70*,2
COc1cc(C=C(C(C)=O)C(C)=O)ccc1O,-5,2,-3,4,1
